Assay results taken from PubChem BioAssay (Tox21).
Values joined by “and” are separate entries in the source; they are usually repeats but may differ in a detail not shown here. Equal values may be shown once. Records with an inconclusive call do not appear. Entries that show only a call come without a potency. The source holds several records for some structures; these can differ, active in one and inactive in another. Active and inactive are the calls of the source. Calls follow the shape of the dose curve; as a rule, active = well fitted cell-killing curve with a large enough effect in the repeat runs; inconclusive = weak or mixed curves; inactive = flat fitted curve, though single readings scatter.

experiment: qHTS RealTime-Glo MT Cell Viability Assay in HepG2 cells - 8 hour (AID 1224873); settings: RealTime-Glo luminescence; series mostly up to 76.8 µM; also: nearly all actives have a fitted effect of over 55% in size
Text: National Center for Advancing Translational Sciences [NCATS]
NIH Chemical Genomics Center [NCGC]
U.S. Environmental Protection Agency [EPA]
National Institutes of Environmental Health Sciences [NIEHS]
National Toxicology Program [NTP]
U.S. Food and Drug Administration [FDA]
Measure of cell viability is critical in the cell-base assay. Analysis of cell viability is necessary for the characterization of cell responses to cytotoxic drugs and environmental stress. A RealTime-Glo MT Cell Viability Assay to monitor cell viability in real time of continues cell culture during 40 hours of compound treatment was used to screen Tox21 10K library compounds in HepG2 cells. The RealTime-Glo MT Cell Viability Assay is a nonlytic, homogeneous, bioluminescent method to measure cell viability in real time using a simple, plate-based method. The assay involves adding NanoLuc luciferase and a cell-permeant prosubstrate to cells in culture. Viable cells reduce the proprietary prosubstrate to generate a substrate for NanoLuc luciferase. This substrate diffuses from cells into the surrounding culture medium, where it is rapidly used by the NanoLuc Enzyme to produce a luminescent signal. The signal correlates with the number of viable cells, making the assay well suited for cytotoxicity studies.
Tox21 Assay Protocol Summary:
The mixture of HepG2 cell suspension and reagents were dispensed at 600cells/6 ul/well in 1536-well tissue culture treated black solid bottom plates using a Multidrop dispenser. After the assay plates were incubated at a 37 C/5% CO2 incubator for 5 hours, 23 nL of compounds dissolved in DMSO, positive and negative controls was transferred to the assay plate by a pintool work station. The plates were incubated at 37 C for 40 hours. The luminescence intensity were measured at 0h, 8h, 16h, 24h, 32h and 40h time points using ViewLux plate reader during compound treatment.
Potency is read from the fitted curve at half-maximal effect.

SMILES | Potency
Nc1cc([N+](=O)[O-])ccc1C(=O)O | inactive
CCCCCC=O | inactive
C=C1C[C@H]2[C@@H]3C=C(C)C4=CC(=O)CC[C@]4(C)[C@H]3CC[C@]2(C)[C@@]1(OC(C)=O)C(C)=O | inactive
NCCN | inactive
CCCCCC1C(=O)CCC1CC(=O)OC (stereo not given) | inactive
CN1CCOCC1 | inactive
Brc1nc2ccccc2s1 | inactive
Nc1ccc(O)c(N)c1 | inactive
CCCCCCCCCCC(CO)CCCCCCCC (stereo not given) | inactive
NCCOCCO | inactive
OCCNCCO | inactive
CC1(C)NC(=O)N(c2ccc([N+](=O)[O-])c(C(F)(F)F)c2)C1=O | inactive
C=CC(=O)OCCCC | inactive
Cc1ccc(N)c([N+](=O)[O-])c1 | inactive
ClC/C=C/CCl | inactive
O=C(O)CCCCCCCCCCCC(=O)O | inactive
CCc1cccc2c3c([nH]c12)C(CC)(CC(=O)O)OCC3 (stereo not given) | inactive
COc1cc([C@H]2Oc3cc([C@H]4Oc5cc(O)cc(O)c5C(=O)[C@@H]4O)ccc3O[C@@H]2CO)ccc1O | inactive
Nc1ccc2c(c1)C(=O)c1ccccc1C2=O | inactive
Cc1ccc(C)c(O)c1 | inactive

SMILES | Potency
c1ccc2c(c1)ccc1ncccc12 | inactive
Nc1ccc(N)c(Cl)c1 | inactive and 49 µM (active)
Cc1ccc(C(C)(C)C)c(O)c1 | inactive
Oc1ccc(C(c2ccc(O)cc2)C(Cl)(Cl)Cl)cc1 | inactive
C=CC(C)(O)CCC=C(C)C (stereo not given) | inactive
C=C[C@@]1(C)CC(=O)[C@]2(O)[C@@]3(C)[C@@H](O)CCC(C)(C)[C@@H]3[C@H](O)[C@H](OC(C)=O)[C@@]2(C)O1 | inactive
c1ccc2c(c1)[nH]c1ccccc12 | inactive
CC(C)(Oc1ccc(Cl)cc1)C(=O)O | inactive
Cc1ccc(S(=O)(=O)NCl)cc1 | inactive
C=C[C@H]1CN2CC[C@H]1C[C@@H]2[C@@H](O)c1ccnc2ccc(OC)cc12 | inactive
Cc1ccc(/C(=C\CN2CCCC2)c2ccccn2)cc1 | inactive
CC(=O)[C@H]1CC[C@H]2[C@@H]3CC=C4C[C@@H](O)CC[C@]4(C)[C@H]3CC[C@]12C | inactive
Clc1ccc(Sc2cc(Cl)c(Cl)cc2Cl)cc1 | inactive
CN(Cc1cnc2nc(N)nc(N)c2n1)c1ccc(C(=O)N[C@@H](CCC(=O)O)C(=O)O)cc1 | inactive
CC(=O)O[C@]1(C(C)=O)CC[C@H]2[C@@H]3C=C(Cl)C4=CC(=O)CC[C@]4(C)[C@H]3CC[C@@]21C | inactive
C[C@]12C=CC(=O)C=C1CC[C@H]1[C@@H]3C[C@@H](O)[C@](O)(C(=O)CO)[C@@]3(C)C[C@H](O)[C@@]12F | inactive
CC(=O)O[C@]1(C(C)=O)CC[C@H]2[C@@H]3C=C(C)C4=CC(=O)CC[C@]4(C)[C@H]3CC[C@@]21C | inactive
CC/C=C\C/C=C\C/C=C\CCCCCCCC(=O)O | inactive
CCCCCCCCCCCCO | inactive
CC(C)[N+](C)(CCOC(=O)C1c2ccccc2Oc2ccccc21)C(C)C | inactive
